A selection: hits, their analogues and other compounds. The true share with any hit is near 1.3%.
TRPV1 potentiator = human TRPV1 potentiation | Q8NER1 | TRPV1-expressing cells, Fluo-8 calcium influx, capsaicin EC20 potentiation | potentiation, % at 8.33 µM | hit rate 0.02% among 320,000 | AID 540277; in the data active means potentiation above about 80%; inconclusive means between about 30% and that limit; further: 0% is about no effect
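TRPV1-expressing cells were cultured overnight at 35.5C and loaded with Fluo-8 calcium dye for 40 to 90 min at room temperature. After a 10 s baseline, compound was added and calcium influx was read kinetically for 3 min (ex 480/em 520 nm).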
TRPML1 blocker = human mucolipin-1 channel inhibition | Q9GZU1 | hit rate 0.02% among 390,000 | TRPML1-inducible cells, Ca2+ dye fluorescence, FDSS; hits give low values; inhibition of EC80 agonist-evoked calcium signal | activity change, negative = inhibition, % (concentration not given with the values); in the data active means activity change below about -50%; inconclusive means between about -30% and that limit;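 further: stimulus is agonist 54-4 at its EC80 concentration; on the % scale 0 is the no-effect control and ±100 the full control effect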
Target sequence (Q9GZU1 whole entry, looked up): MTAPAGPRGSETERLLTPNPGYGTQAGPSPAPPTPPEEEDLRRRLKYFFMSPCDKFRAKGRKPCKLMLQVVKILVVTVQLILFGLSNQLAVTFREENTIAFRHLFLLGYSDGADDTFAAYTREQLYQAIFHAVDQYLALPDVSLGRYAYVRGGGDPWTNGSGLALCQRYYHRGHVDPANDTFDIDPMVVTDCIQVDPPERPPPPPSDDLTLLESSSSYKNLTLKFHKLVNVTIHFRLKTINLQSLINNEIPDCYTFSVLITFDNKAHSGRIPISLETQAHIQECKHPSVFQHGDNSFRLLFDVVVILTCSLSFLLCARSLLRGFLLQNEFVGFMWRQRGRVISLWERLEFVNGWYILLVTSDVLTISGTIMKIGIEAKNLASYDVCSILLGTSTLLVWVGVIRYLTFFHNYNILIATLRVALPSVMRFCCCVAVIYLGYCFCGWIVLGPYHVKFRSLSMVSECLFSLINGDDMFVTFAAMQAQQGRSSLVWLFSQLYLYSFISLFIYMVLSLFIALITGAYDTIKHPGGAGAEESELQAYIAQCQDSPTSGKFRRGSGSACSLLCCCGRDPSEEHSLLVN
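TRPML1-DL cells, Tet-induced overnight (~16 h, 37 °C) at 1,500 cells/well, were loaded with Ca8 no-wash dye plus quencher for 45-90 min at room temperature. Compounds were pinned during FDSS kinetic reading; agonist 54-4 at EC80 (4 uM final) then added.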
TRPML1 ag = activates the human TRPML1 channel. TRPML1-expressing cells, Ca2+ dye fluorescence, FDSS. activation, % (test concentration not listed). hit rate 0.12% among 410,000. Q9GZU1. AID 624414; in the data active means activation above about 50%; inconclusive means mostly about 30% to 49%; further: 0% is about no effect
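Cells: TRPML1-DL, 1X Tet inducer, ~16 h at 37 degrees C/5% CO2. Dye: ABD Ca8 no-wash + quencher, 45-90 min RT. Read: 10 s baseline, compound add, 110 s agonist phase; 54-4 EC80 (4uM final), 110 s antagonist phase.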
KCNH2 WT inh = KCNH2 (human, wildtype) channel inhibition. Q12809. U2OS, BacMam KCNH2, thallium flux FluxOr; hits give low values. activity change, % at 1.84 µM. hit rate 0.37% among 340,000;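 active means maximum activity change below -70%; inconclusive means maximum activity change between -70% and -50%; inactive means maximum activity change above -50%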; further: on the % scale 0 is the no-effect control and ±100 the full control effect
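U2OS cells were transduced with wild-type KCNH2 virus (2.03 x 10^8 / mL) for 4 h at room temperature, then cultured overnight at 37 C. Thallium flux was read with FluxOr dye. Rate constants were normalized to DMSO controls.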
KCNH2 3.1 inh = blocks the human KCNH2 3.1 channel isoform. U2OS KCNH2 3.1, thallium flux FluxOr; hits give low values. AID 720553. hit rate 0.95% among 340,000. activity change, % (tested at about 1.8 µM);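 active means maximum activity change below -70%; inconclusive means maximum activity change from -70% to -50%; inactive means maximum activity change above -50%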;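 further: thallium influx rate constant from kinetic fluorescence after stimulation buffer; on the % scale 0 is the no-effect control and ±100 the full control effect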
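Thallium flux read-out: FluxOr dye with Red40 quencher in HBSS/HEPES, 45 min at RT. Rate constants from kinetic reads were normalized to positive and negative DMSO controls. Cells: U2OS virally expressing the 3.1 isoform.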
TRPV1 agonist = human TRPV1 agonism; Q8NER1; TRPV1-expressing cells, Fluo-8 calcium influx, agonist mode; activation, % at 8.33 µM; hit rate 0.19% among 320,000; AID 540275; in the data active means activation above about 80%; inconclusive means between about 30% and that limit; further: 0% is about no effect
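Cells expressing TRPV1 were dye-loaded with Fluo-8 and read kinetically: 10 s baseline, 3 min after compound (agonist portion), then 2 min after EC20 capsaicin (allosteric enhancer portion). Calcium-bound dye fluorescence at 480/520 nm.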
Numbers without * were called inactive; u = inconclusive; x = no result given.

SMILES	TRPV1 potentiator	TRPML1 blocker	TRPML1 ag	KCNH2 WT inh	KCNH2 3.1 inh	TRPV1 agonist
OCC1(Cc2ccccc2)CCN(CCCC2CCCC2)CC1	17	-6	0	-35	-75*	2
CC(c1nccs1)N(C)C(=O)c1ccc(OC2CCN(CCc3ccccc3)CC2)cc1 (configuration not stated)	6	-2	0	42	-2	1
COc1ccc(CN2CCC(N(CCc3ccccc3)Cc3ccccc3)CC2)c(OC)c1	-7	6	-1	-72*	-107*	6
Cc1c(C(=O)N2CCC(c3nc4ccccc4s3)CC2)oc2cc(Br)ccc12	x	6	0	x	x	x
Cc1cc(N)c(NC2=CC(=O)CC(C)(C)C2)cc1C	u	4	60*	-1	6	2
CCOC(=O)Cn1c(=O)c(-c2cc(Br)ccc2N)nc2ccccc21	-3	10	0	-242*	-40	10
CC(C)C[C@H]1CNC(=S)N1CC1CCN(CCCC2CCCCC2)CC1	x	2	0	5	-72*	x
Cc1ccc2oc3c(c(=O)c2c1)C(c1cccc(O)c1)N(CCCN1CCOCC1)C3=O (configuration not stated)	x	17	-1	x	x	x
COc1cc(N)c(N)cc1OC	x	x	0	x	x	x
COc1ccc(CC2(CO)CCN(Cc3cccn3-c3ccccn3)CC2)cc1	16	-1	0	u	-108*	0
O[C@@H]1CN(CC2CCCCC2)[C@@H](c2ccc(Cl)cc2)C[C@H]1n1cc(C2CC2)nn1	x	2	0	-11	-3	x
OCCN1CCN(CC(O)C(F)(F)F)CC1 (configuration not stated)	-2	15	2	-3	-8	2
CCN(CC)CCN1C(=O)/C(=C\c2ccc(Cl)c([N+](=O)[O-])c2)SC1=Nc1ccc(OC)cc1	-2	16	0	-47	-99*	-2
CCOC(=O)c1c(NC(=O)CSc2nnnn2-c2ccccc2)sc2c1CC(C)(C)NC2(C)C	-22	3	0	10	-41	14
Cc1ccc(Cn2cc(C(=O)c3ccc4c(c3)OCO4)c(=O)c3cc(C)ccc32)cc1	x	30	3	x	x	x
CCN(Cc1ccc(OC)c(COC)c1)CC1CCCN(CCc2cccc(OC)c2)C1 (configuration not stated)	-4	17	0	42	-9	3
CCCCN1CC[C@H]2C=CC[C@@H](C(=O)NC3CCCCC3)[C@H]2C1=O	x	x	-1	x	x	x
c1ccc(-c2ccccc2OCCCN2CCCC2)cc1	0	19	0	14	-19	1
Cc1ccc(/C(N)=N/OC(=O)N2c3ccccc3Sc3ccccc32)cc1	x	-8	0	-176*	8	x
C/C(=N\NC(=O)c1c(Cl)c(C)nn1C)c1cccc(NC(=O)COc2ccc(Cl)cc2)c1	u	14	0	-1	-82*	3
COc1cc(N2N=C(c3ccccc3)CC2c2ccccc2)c(C=O)cc1C=O (configuration not stated)	10	53	-1	-9	-16	7
CCOc1c(Cl)cc(C(=O)N(Cc2ccc(N(C)C)cc2)Cc2ccco2)cc1Cl	x	18	0	x	x	x
COc1ccc(NC(C)=O)cc1S(=O)(=O)N1CCN(C/C=C/c2ccccc2)CC1	4	10	0	12	-73*	-2
COc1ccc(-n2c(-c3ccc(C)cc3)cc3c2CC(C)(C)CC3=O)c(OC)c1	x	14	1	x	x	x
COc1ccccc1-n1c(SCC(N)=O)nc2c(c1=O)SCC2	x	38	0	-7	-70*	x
SMILES	TRPV1 potentiator	TRPML1 blocker	TRPML1 ag	KCNH2 WT inh	KCNH2 3.1 inh	TRPV1 agonist
COc1ccccc1N1CCN(C(=O)CCn2cnc3onc(-c4ccc(F)cc4)c3c2=O)CC1	x	-9	1	x	x	x
CCOc1ccc(OCC)c(NS(=O)(=O)c2c(C(=O)N3CCCCCC3)c(C)n(C)c2C)c1	x	-4	1	x	x	x
Cc1ccc(CN2CCC(c3cc(-c4ccc(Cl)cc4)n[nH]3)CC2)cc1	-13	-1	0	-84*	-102*	-3
COc1ccccc1N(C)S(=O)(=O)c1ccc(Cl)c(C(=O)NC2=NCCS2)c1	-3	1	-1	1	-76*	8
N#C/C(=C\c1ccc(-c2ccccc2[N+](=O)[O-])o1)C(=O)N1CCOCC1	-6	-6	0	0	-79*	u
O=C(NCc1cccnc1)[C@@H]1CC=C[C@@H]2CCN(C3CCCCC3)C(=O)[C@@H]21	x	x	-1	x	x	x
O=C(Nc1ncc(Cc2ccc(SC(F)F)cc2)s1)c1ccc(OC(F)F)cc1	-3	-12	13	4	-82*	u
CCC(C)(C)c1ccc(OCC(=O)Nc2ccncc2)cc1	-7	14	0	-6	-16	90*
Cc1ccc(C(=O)N/C(=C\c2ccccc2)C(=O)NCCN2CCOCC2)cc1	-13	-4	0	0	-17	6
Cc1ccc(S(=O)(=O)c2cn(C)c3cc(N4CCCCCC4)c(F)cc3c2=O)cc1	x	-3	-1	x	x	x
COc1ccc(-c2ccnc(SCC(=O)c3ccc(OC)c(OC)c3)n2)cc1	u	1	0	-12	-106*	6
CN(CC(=O)Nc1ccc(N2CCOCC2)cc1)C(=O)C12CC3CC(CC(C3)C1)C2	-15	-3	0	1	-73*	17
NC(=O)COc1ncnc2scc(-c3ccc(F)cc3)c12	-2	-8	0	-10	-8	-8
CC1(C)C2CCC1(CS(=O)(=O)N1CCOCC1)C(=O)C2 (configuration not stated)	14	-5	0	7	-70*	1
Cn1c(=O)c(NCCc2ccccc2)c2c3c(cccc31)C(=O)c1ccccc1-2	23	-11	104*	-70*	-83*	92*
Cc1ccc(SCc2nc(-c3ccc(C(=O)Nc4cc(C)ccc4C)cc3)oc2C)cc1	x	-28	0	x	x	x
O=c1cc(-c2ccccc2)[nH]c2ccc(F)cc12	u	-5	0	-12	-98*	-1
Cc1cccc(-c2nc(CCNC(=O)c3ccccc3Br)cs2)c1	x	25	7	x	x	x
COc1ccc(/C=C2\SC(=S)N(CCC(=O)NCCCn3ccnc3)C2=O)cc1	-1	-6	2	2	7	2
CN1CC[C@H](c2c(O)cc(O)c3c(=O)cc(-c4ccccc4Cl)oc23)[C@@H](O)C1	x	x	0	x	x	x
Cc1c(NC(=O)c2cccc(F)c2)c(=O)n(-c2ccccc2)n1C	26	11	0	-3	-109*	-8
